Assay outcomes: PubChem BioAssay, National Center for Advancing Translational Sciences (NCATS)
HT1080 IDH1KD tx – qHTS for induction of synthetic lethality in tumor cells producing 2HG: qHTS for the HT-1080-IDH1KD cell line; HT-1080 IDH1 knockdown viability, ATP luminescence, 48 h; Potency, µM (titrated, usually from 46.1 µM), actives largely listed as cytotoxic; 360,000 tested, 2% active; AID 686971, 2013
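CellTiter-Glo luminescence after 48 h compound exposure at 37 degrees C of IDH1-knockdown HT-1080 cells in 5% FBS RPMI. %Activity scaled between DMSO wells and cell-free media wells, with curves fitted and assigned curve classes.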
KB-3-1 cytotox – qHTS assay for MDR1-selective chemotherapeutics: Primary screen using the parental adenocarcinoma cell KB-3-1; KB-3-1 viability, CellTiter-Glo ATP luminescence, 72 h; 400,000 tested, 1.4% active; Potency, µM (doses to about 46.1 µM), usual class: cytotoxic; further: nearly all actives have a fitted effect of over 60% in size
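Here the drug-naive KB-3-1 line serves as comparator for MDR sub-line selectivity; cells received compound titrations, 72 h at 37 °C, then CellTiter-Glo readout.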
KB-V1 cytotox – qHTS assay for MDR1-selective chemotherapeutics: Primary screen using the drug-selected MDR subline cells KB-V1 | AID 1347076, 2019 | Potency, µM (doses to about 46.1 µM), usual class: cytotoxic | KB-V1 MDR cells viability, CellTiter-Glo, 72 h | 400,000 tested, 3.4% active; further: nearly all actives have a fitted effect of over 60% in size
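KB-V1 MDR subline cells in DMEM (phenol-red free, 10% FBS) exposed to compounds in qHTS concentration series for 72 h at 37 degrees C. Viability read by CellTiter-Glo luminescence; concentration-effect curves fitted after normalization and correction.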
TGFb SMAD3 inh – qHTS for Inhibitors of TGF-b; 410,000 tested, 1.2% active; Potency, µM (highest dose often 46.1 µM), hits mostly inhibitors; HepG2 CAGA-GFP TGF-b/SMAD3 reporter, GFP fluorescence, 18 h; TGF-beta stimulated, 500 pg/mL final; further: nearly all actives have a fitted effect of over 65% in size
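HEPG2 CAGA-GFP cells (1000/well, DMEM with 1% FBS) were pre-incubated 2 h at 37 degrees C, given compound by pin tool, then stimulated with TGF-beta at 500 pg/mL final for 18 h before per-cell GFP fluorescence imaging.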
HT1080-NT tox – qHTS for induction of synthetic lethality in tumor cells producing 2HG: qHTS for the HT-1080-NT fibrosarcoma cell line; 360,000 tested, 1.6% active; AID 686970, 2013; Potency, µM (titrated, usually from 46.1 µM), actives largely listed as cytotoxic; HT-1080-NT fibrosarcoma viability, CellTiter-Glo ATP luminescence, 48 h;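 further: NT is the 2HG producing partner of a matched IDH1 knockdown line; nearly all actives have a fitted effect of over 55% in size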
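HT-1080-NT; 750 cells/well; 5% FBS RPMI; 48 h compound, 37 degrees C; CellTiter-Glo luminescence; curve fitting and curve-class assignment.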
HepG2 tox – qHTS for Inhibitors of TGF-b: Cytotox Counterscreen; HepG2 CAGA-GFP viability, ATP luminescence, 18 h; Potency, µM (titrated, usually from 46.1 µM), hits mostly cytotoxic; 410,000 tested, 0.76% active; AID 588856, 2011
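HepG2 CAGA-GFP cells (1000/well, DMEM with 1% FBS) received compound, then TGF-beta at 500 pg/mL final, and were incubated 18 hours at 37 degrees C. Viability was read by CellTiter-Glo luminescence. Media-only wells were set as complete cell-killing and DMSO as no toxicity.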
Of the large screens only hits and unclear results are named; the others gave an inactive call. Hits are enriched below; roughly 6.6% of the tested compounds scored in any of these assays. The call rests on the fitted dose curve; in most records, active means well fitted curve in the direction sought with a large enough effect; inconclusive means small, poorly fitted or top-dose-only effect, or another doubt; inactive means no such curve, though single readings can be large; an effect the other way counts as inactive or inconclusive.

Cc1c(Cl)cccc1NC(=O)CN1C(=O)c2ccccc2Sc2ncccc21	TGFb SMAD3 inh inconclusive (no result: HT1080 IDH1KD tx, HT1080-NT tox)
COc1ccc2[nH]c3c(NCCC4=CCCCC4)ncnc3c2c1	HT1080 IDH1KD tx 16µM, KB-3-1 cytotox 3.7µM, KB-V1 cytotox 9.2µM, TGFb SMAD3 inh inconclusive, HT1080-NT tox 29µM
COCC(=O)N1CCN(c2cccc(C(F)(F)F)c2)CC1	none
CCn1c(=O)n(CC)c2cc(S(=O)(=O)N3CCc4ccccc43)ccc21	HT1080 IDH1KD tx inconclusive, KB-3-1 cytotox inconclusive, KB-V1 cytotox 2.3µM, HT1080-NT tox 10µM
COc1ccc(Cl)cc1NC(=O)C1CCN(S(=O)(=O)c2ccc3c(c2)CCCN3C(=O)C2CCC2)CC1	none (no result: HT1080 IDH1KD tx, HT1080-NT tox)
Cc1cc(-c2n[nH]c(=S)n2/N=C/C(Cl)=C/c2ccccc2)n[nH]1	HT1080 IDH1KD tx inconclusive, KB-3-1 cytotox inconclusive, KB-V1 cytotox 21µM, TGFb SMAD3 inh inconclusive, HT1080-NT tox inconclusive
CC(C)(C)c1ccc(C(=O)N/N=C/c2cccc(Cl)c2)cc1	HT1080 IDH1KD tx inconclusive, KB-3-1 cytotox inconclusive, KB-V1 cytotox 23µM, TGFb SMAD3 inh inconclusive, HT1080-NT tox inconclusive
O=C(Nc1ccccc1)N1CCN(c2cccc(C(F)(F)F)c2)CC1	KB-V1 cytotox inconclusive
COC(=O)C1(Cc2ccc3c(c2)CCC3)Cc2ccc3c(c2C1=O)CCC3 (centres undefined)	KB-3-1 cytotox 5.8µM, KB-V1 cytotox 4.6µM
Cc1ccsc1C(=O)OCC(=O)Nc1sccc1C(N)=O	KB-V1 cytotox 18µM
Cc1ccc(C(=O)NCC(=O)NCCSc2ccc(Br)cc2)cc1	KB-V1 cytotox inconclusive
COc1ccccc1NC(=O)c1oc2ccccc2c1NC(=O)c1cccc(OC)c1OC	KB-3-1 cytotox 11.6µM, KB-V1 cytotox inconclusive (no result: HT1080 IDH1KD tx, HT1080-NT tox)
Cc1cc(N2CCN(C)CC2)nc2ccc(NC(=O)c3ccc4c(c3)OCO4)cc12	HT1080 IDH1KD tx inconclusive, KB-3-1 cytotox 7.3µM, HT1080-NT tox inconclusive
CCC(C)NC(=O)CSc1nc2cc3c(cc2c(=O)n1CCCC(=O)NCCc1ccc(OC)c(OC)c1)OCO3 (centres undefined)	none (no result: HT1080 IDH1KD tx, KB-3-1 cytotox, KB-V1 cytotox, HT1080-NT tox)
CC(=O)NC(c1cccs1)c1cc(F)c2cccnc2c1O (centres undefined)	KB-3-1 cytotox 10.3µM, TGFb SMAD3 inh inconclusive (no result: HT1080 IDH1KD tx, HT1080-NT tox)
Cc1nnc(SCC(=O)Nc2sc3c(c2C#N)CCCCC3)n1N	none
COC(=O)Nc1sc2c(c1C(N)=O)CCCC2	none (no result: HT1080 IDH1KD tx, TGFb SMAD3 inh, HT1080-NT tox, HepG2 tox)
CCn1c(CNC(=O)Cc2ccc(OC)cc2)nnc1SCC(=O)c1ccc(Br)cc1	none
CC(C)c1cc2c(c(O)c1O)[C@@]13CCCC(C)(C)C1CC2OC3=O (some centres undefined)	HT1080 IDH1KD tx inconclusive, KB-3-1 cytotox inconclusive, TGFb SMAD3 inh 13µM
COc1ccc(Cl)cc1NC(=O)CSc1cn(CC(=O)N2CCCCC2)c2ccccc12	none (no result: HT1080 IDH1KD tx, KB-3-1 cytotox, KB-V1 cytotox, HT1080-NT tox)
CCOC(=O)c1c(C)[nH]c(C)c1C(=O)COC(=O)c1c(OC)cccc1OC	none
C[C@@H]1CN([C@@H](C)CO)C(=O)Cc2cc(NC(=O)Nc3ccc(C(F)(F)F)cc3)ccc2O[C@@H]1CN(C)S(=O)(=O)c1ccc(Cl)cc1	HT1080 IDH1KD tx 23µM, KB-3-1 cytotox inconclusive, TGFb SMAD3 inh inconclusive, HT1080-NT tox inconclusive
CCOc1cc(CNCCSc2nnnn2C)ccc1OCc1ccc(Cl)cc1Cl	KB-V1 cytotox inconclusive, TGFb SMAD3 inh inconclusive, HepG2 tox 11µM (no result: HT1080 IDH1KD tx, HT1080-NT tox)
Cc1ccsc1C(=O)OCC(=O)NCCNC(=O)COC(=O)c1sccc1C	none
Cc1ccc(/C=N/NC(=O)CSc2nc3ccccc3c(=O)n2-c2ccccc2C)s1	KB-3-1 cytotox inconclusive, KB-V1 cytotox 10µM
COC(=O)Nc1sc2c(c1C(=O)NC1CC1)CCCCCC2	KB-V1 cytotox 23.1µM
